# Screens: PubChem BioAssay, Johns Hopkins Ion Channel Center
# KCNQ2 pot: potentiators of rat KCNQ2 potassium channel. Potassium voltage-gated channel subfamily KQT member 2 (Rattus norvegicus), O88943. CHO-K1 KCNQ2, FluxOR thallium flux fluorescence; stronger effect = higher value. B-score at 10 µM. 310,000 compounds, 0.54% hits. AID 2239, 2010;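 active = fluorescence ratio B-score at least 3 SD of library B-scores, with initial fluorescence B-score within 3 of them, cut at about 5.3 in these data; same plate scores as AID 2156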;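 note: B-score of peak minus minimum over baseline fluorescence ratio after K+ and Tl+ stimulus; positive B-score means potentiation of KCNQ2 with more thallium influx and brighter signal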
# KCNQ2 block: rat KCNQ2 potassium channel inhibitors, primary screen, cell-based, CHO-K1, FluxOR thallium flux, B-score; 20 min; stronger effect = lower value; B-score at 10 µM; 310,000 compounds, 1.1% hits; AID 2156, 2009; Potassium voltage-gated channel subfamily KQT member 2 (Rattus norvegicus), O88943;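 active = fluorescence ratio B-score at most minus 3 library SDs, with starting brightness B-score within 2 library SDs, cut at about -5.5 in these data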
# KCNQ2 inh conf: rat KCNQ2 potassium channel inhibitors, confirmation, cell-based, thallium flux; shares compounds with KCNQ2 block; KCNQ2-expressing cells, inhibition; stronger effect = lower value; activity change, negative = inhibition, % at 10 µM; 1,000 compounds, 57% hits; AID 493025, 2011;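 note: 0% = vehicle wells and values are ratio percent relative to vehicle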
# KCNQ1 spec: human KCNQ1 channel inhibition, counter-screen for KCNQ2 inhibitor project, cell-based, FluxOR thallium flux; shares compounds with KCNQ2 block; activity change, negative = inhibition, % at 10 µM; KCNQ1-expressing cells, FluxOR thallium flux fluorescence; stronger effect = lower value; 1,000 compounds, 15% hits;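 active = activity change at least 3 SD of negative controls below their mean in both duplicate wells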;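 note: CHO cells stably transfected with KCNQ1 and depolarized by potassium stimulus; peak minus minimum fluorescence over baseline after thallium addition; 0% = vehicle negative control and -100% = blank without thallium stimulus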
# Target sequence (P51787 whole entry, looked up): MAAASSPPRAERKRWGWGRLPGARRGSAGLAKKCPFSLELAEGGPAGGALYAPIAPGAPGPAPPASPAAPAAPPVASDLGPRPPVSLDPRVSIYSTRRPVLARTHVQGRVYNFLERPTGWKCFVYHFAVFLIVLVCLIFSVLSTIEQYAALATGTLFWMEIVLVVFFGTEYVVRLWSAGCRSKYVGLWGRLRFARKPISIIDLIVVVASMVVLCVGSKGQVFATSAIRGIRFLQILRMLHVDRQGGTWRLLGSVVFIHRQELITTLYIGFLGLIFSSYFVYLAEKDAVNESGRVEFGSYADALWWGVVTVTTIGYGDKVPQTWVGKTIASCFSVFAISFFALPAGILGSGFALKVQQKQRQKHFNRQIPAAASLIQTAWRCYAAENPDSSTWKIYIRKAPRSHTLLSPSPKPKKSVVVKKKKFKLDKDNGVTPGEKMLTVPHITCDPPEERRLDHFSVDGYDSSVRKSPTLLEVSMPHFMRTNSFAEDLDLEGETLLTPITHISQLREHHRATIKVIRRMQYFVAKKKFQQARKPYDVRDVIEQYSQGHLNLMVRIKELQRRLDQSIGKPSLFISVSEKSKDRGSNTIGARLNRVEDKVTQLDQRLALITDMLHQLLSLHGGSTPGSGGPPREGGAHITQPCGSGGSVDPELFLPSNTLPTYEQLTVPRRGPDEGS
# CHO parental ctr: thallium flux change in parental CHO cells, counter-screen for KCNQ2 inhibitor project; shares compounds with KCNQ2 block; stronger effect = lower value; 1,000 compounds, 14% hits; activity change, % at 10 µM;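 note: 0% = vehicle negative controls with stimulus buffer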
# KCNQ2 inh confirm: rat KCNQ2 channel inhibitors, confirmation, cell-based, automated patch clamp, single concentration; shares compounds with KCNQ2 block; KCNQ2-expressing cells, automated patch clamp current; calls only at 10 µM; 550 compounds, 49% hits; AID 588531, 2011
# Active calls of the source: *; i = inactive; nt = not tested or not shown; + = active, no number. Rows were chosen to be rich in hits. Some 1.6% of all compounds tested hit in one or more screens of this group. Unless noted, the rule behind the calls is not given here.
SMILES,KCNQ2 pot,KCNQ2 block,KCNQ2 inh conf,KCNQ1 spec,CHO parental ctr,others
Cc1ccc(N/C(N)=N/c2nc(C)cc(C)n2)cc1,0.74,i,nt,nt,nt,
CC1Cc2ccccc2N1C(=O)CNc1ccccc1N1CCCCC1 (centres undefined),-8.36,-8.36*,i,i,i,
CCOC(=O)c1sc(NC(=O)c2cc(-c3ccccc3C)nc3ccccc23)c(C#N)c1C,-8.98,-8.98*,-40.0%*,-35.5%*,-26.0%*,KCNQ2 inh confirm=i
COc1cccc(-c2nc(-c3ccc4c(c3)-c3ccccc3S4(=O)=O)c(-c3ccccc3)[nH]2)c1OC,-8.88,-8.88*,-26.0%*,i,i,KCNQ2 inh confirm=i
O=C(Nc1nc(-c2ccccc2)cs1)C1CCCCN1S(=O)(=O)c1ccc(Cl)cc1 (centres undefined),-8.93,-8.93*,i,i,i,
S=c1[nH]nc(-c2cccnc2)n1-c1ccc2c(c1)OCCO2,nt,i,nt,nt,nt,
S=C(Nc1cccnc1)N1CCCCC1,nt,i,nt,nt,nt,
COc1ccc(/C=N/Nc2cc(C)nc3ccc(OC)cc23)c(OC)c1,-8.96,-8.96*,-41.0%*,-32.0%*,-24.0%*,KCNQ2 inh confirm=i
O=C(N/N=C/c1c[nH]c2ccccc12)c1sc2ccccc2c1Cl,nt,i,nt,nt,nt,
COc1ccc2oc(C(=O)OCC(=O)N(Cc3ccccc3)C(C)(C)C)c(C)c2c1,-9.4,-9.4*,i,i,i,
CCC1=NN2C(=N)/C(=C\c3cccn3-c3c(C)cccc3C)C(=O)N=C2S1,0.45,i,nt,nt,nt,
O=C(/C=C/c1ccccc1[N+](=O)[O-])c1ccccc1Br,nt,i,nt,nt,nt,
CCOC(=O)C(NC(=O)Nc1cccc(C)n1)(OCC(F)(F)F)C(F)(F)F (centres undefined),nt,i,nt,nt,nt,
COc1ccc(-c2ccc(SCC(=O)N3CCN(c4ccccc4)CC3)nn2)cc1,nt,i,nt,nt,nt,
O=C(Cc1sc(Nc2ccccc2)nc1-c1ccccc1)NCc1ccccc1,-7.13,-7.13*,i,i,i,
O=C(N/N=C(\CC(=O)c1cccs1)C(F)(F)F)c1ccncc1,0.05,i,nt,nt,nt,
O=C(Cc1cc(=O)[nH][nH]1)N/N=C/c1c(F)cccc1Cl,0.27,i,nt,nt,nt,
COc1ccc(-c2n[nH]c(C)c2-c2cnn(-c3ccccc3)c2)c(O)c1,-8.03,-8.03*,i,i,i,
C=CCn1c(=O)c(C(=O)NCCc2ccccc2)c(O)c2ccccc21,-6.86,-6.86*,i,i,i,
C/C=C/c1ccc(OC(C)=O)c(OC)c1,0.32,i,nt,nt,nt,
COc1ccccc1CNC(=O)COC(=O)c1ccc(C)c(S(=O)(=O)N2CCCCC2)c1,-8.44,-8.44*,-36.0%*,-39.0%*,-25.5%*,KCNQ2 inh confirm=+
COc1ccccc1C(=O)Nc1ccncc1,nt,i,nt,nt,nt,
COc1ccc(OC)c(NC(=O)Nc2ccc(O)c3ccccc23)c1,nt,i,nt,nt,nt,
Cc1ncc(C[n+]2csc(CCOC(=O)CC34CC5CC(CC(C5)C3)C4)c2C)c(N)n1,nt,i,nt,nt,nt,
O=C(NCc1ccc2c(c1)OCO2)c1nc(S(=O)(=O)Cc2ccccc2F)ncc1Cl,nt,i,nt,nt,nt,
SMILES,KCNQ2 pot,KCNQ2 block,KCNQ2 inh conf,KCNQ1 spec,CHO parental ctr,others
COc1ccc(/C(C)=N/NC(=O)c2nnn(-c3nonc3N)c2-c2cccs2)cc1OC,nt,i,nt,nt,nt,
CC(C)Cn1c(O)c(N=NC(=O)c2cccc(S(=O)(=O)N3CCCCC3)c2)c2ccccc21,-9.29,-9.29*,i,i,i,
CCN1/C(=C/C=C/c2sc3ccccc3[n+]2CC)Sc2ccccc21,-6.89,-6.89*,i,i,i,
CCCn1c(=O)c(C(=O)NCCc2ccc(OC)cc2)c(O)c2ccccc21,-8.18,-8.18*,i,i,i,
Cc1c(NC(=O)C2CCCN(S(=O)(=O)c3cnc[nH]3)C2)c(=O)n(-c2ccccc2)n1C (centres undefined),nt,i,nt,nt,nt,
CC(Oc1ccc(Cl)cc1Cl)C(=O)N/N=C1\CCCc2ccccc21 (centres undefined),-6.67,-6.67*,-32.0%*,i,i,KCNQ2 inh confirm=+
Cc1nn(C)c2nc(-c3cccs3)cc(C(F)(F)F)c12,nt,i,nt,nt,nt,
CCOc1ccc(N(CC(=O)N2CC=C(c3ccccc3)CC2)S(=O)(=O)c2c(C)noc2C)cc1,-8.62,-8.62*,i,i,i,
CCN(CC)CCCn1c(=S)[nH]c2ncccc2c1=O,1.39,i,nt,nt,nt,
CC(C)(C)n1nnnc1C(c1ccccn1)N(Cc1ccccc1)Cc1ccc(Cl)cc1 (centres undefined),-7.73,-7.73*,-27.5%*,i,i,KCNQ2 inh confirm=i
CCN(CC)CCOc1ccc(Br)cc1,nt,i,nt,nt,nt,
CCc1nc(SCC(=O)N2c3ccccc3CC2C)c2c(C)c(C)sc2n1 (centres undefined),-6.66,-6.66*,-20.5%*,i,i,KCNQ2 inh confirm=i
CC(C)CN(C)Cc1c(C(=O)N2CCc3ccccc3C2)nc2ccc(Cl)cn12,-8.66,-8.66*,-32.5%*,-38.0%*,-25.0%*,KCNQ2 inh confirm=+
O=C(CCN1CCc2ccccc2C1)c1ccc2c(c1)OCCO2,-8.33,-8.33*,-15.5%*,i,i,KCNQ2 inh confirm=+
O=C(Nc1ccccc1C(=O)N1CCOCC1)C1CC(=O)N(c2ccc(F)cc2)C1 (centres undefined),0.02,i,nt,nt,nt,
CSc1ccccc1NC(=O)Nc1cccc(Cl)c1C,0.05,i,nt,nt,nt,
CCOC(=O)C1CCN(S(=O)(=O)c2ccc(C)c(C)c2)CC1,1.19,i,nt,nt,nt,
Cc1cc(-c2nn(-c3ccccc3F)cc2CNCCc2cnccn2)c(C)s1,nt,i,nt,nt,nt,
COc1ccc(OC)c(C(=O)CSc2nnc(-c3cccs3)n2C)c1,0.04,i,nt,nt,nt,
O=C(Nc1sc2c(c1C(=O)O)CCCCC2)c1ccccc1F,2.37,i,nt,nt,nt,
CCC1=NC(c2ccccc2)N(O)C1(C)C (centres undefined),nt,i,nt,nt,nt,
O=C(Cc1ccccc1)Nc1nccs1,0.41,i,nt,nt,nt,
CN1C(C(=O)c2ccccc2)=C(N)c2ccccc2S1(=O)=O,nt,i,nt,nt,nt,
O=C(Nc1sc2c(c1C(=O)O)CCCCC2)c1ccccc1,1.28,i,nt,nt,nt,
CCOc1ccc(N(CC(=O)N2CCc3ccccc32)S(=O)(=O)c2c(C)noc2C)cc1,nt,i,nt,nt,nt,
SMILES,KCNQ2 pot,KCNQ2 block,KCNQ2 inh conf,KCNQ1 spec,CHO parental ctr,others
O=C(Nc1cc(Cl)cc(Cl)c1)C(NCC1CCCO1)c1ccccc1 (centres undefined),-7.77,-7.77*,i,i,i,
CCOc1ccc(OCC)c(NC(=O)CN2CCN(c3cccc(C)c3)CC2)c1,1.91,i,nt,nt,nt,
O=C(Cn1c(COc2ccc(Cl)cc2)nc2ccccc21)NCC(F)(F)F,nt,i,nt,nt,nt,
CN(C)CCCNc1nc2sc3c(c2c(=O)n1CCc1ccccc1)CCCCC3,nt,i,nt,nt,nt,
C=CCNC(=S)Nc1nc2c(cc1C(=O)OCC)CCCC2,4.29,i,nt,nt,nt,
COc1ccc(Br)cc1C(=O)Nc1ccc(C(=O)O)cc1,0.17,i,nt,nt,nt,
